For 18 sequences, sensor-assay potency score (higher = more potent) results are on record in the OligoGym collection.
Further: reference of the scale not given here.

For one assay, the target named is GLA. Kind of assay: pooled miR-30 sensor sort-seq; sequence = guide strand. The conditions noted are these: shRNA.
Sequence TTTTATTTCCAACATCTGCATA displayed a sensor-assay potency score (higher = more potent) of -1.26.

TTTAGCAGATCTACTCCCCAGT gave a sensor-assay potency score (higher = more potent) of -0.498.

The sequence TGTCACAGTAACAACCATCAAA registered a sensor-assay potency score (higher = more potent) of -0.951.

On to ATACTCTTTATACTTTTCCAGG, for which the sensor-assay potency score (higher = more potent) was -1.52.

As for TTTATCATAGCTACAGCCCAGG, the sensor-assay potency score (higher = more potent) is -0.597.

On to TTAACCTTGAAGTCCATTCATA, for which the sensor-assay potency score (higher = more potent) was -0.885.

The target of another assay is GLCE. Described as above. The conditions noted are these: shRNA.
TTTGTTAACAGATAGGCCCTGA: the sensor-assay potency score (higher = more potent) came out at 0.615.

With TTACCTTTTGCAATCAACCTAA, the sensor-assay potency score (higher = more potent) is 0.22.

As to TAACATATGGTATATAACCCAC, the sensor-assay potency score (higher = more potent) was -0.994.

Consider TTACTAGCCAATCACTAGCAGC, for which the sensor-assay potency score (higher = more potent) is -1.01.

In turn, TAAAAGGTCAAACTTGACCTTC came in with a sensor-assay potency score (higher = more potent) of -0.602.

Sequence TCAAACTTGACCTTCATCCAGA displayed a sensor-assay potency score (higher = more potent) of -0.0575.

In turn, TACCATACTGTTATCATCGAGT had a sensor-assay potency score (higher = more potent) of 0.0428.

TAAAAAGTTGAACACAGTCTGC: the sensor-assay potency score (higher = more potent) is -0.82.

TTTAACATCAAAGTGAACTCAA: the sensor-assay potency score (higher = more potent) amounted to 0.589.

For TTATTTTGAACATCGGCACTGG, the sensor-assay potency score (higher = more potent) is 0.23.

In turn, TTGCATATAGTATTTGATCTAA registered a sensor-assay potency score (higher = more potent) of -0.789.

As for TAACATGTGCACATTGTGCTTA, the sensor-assay potency score (higher = more potent) is 0.792.
